This excerpt belongs to a sample that is enriched for hits.
ROC1-CUL1 inh: human ROC1-CUL1 E3 ligase inhibition; in vitro K48 di-Ub FRET, acceptor:donor ratio, 45 min; inhibition, % at 10 µM; 0.6% of 140,000 active; in the data active means inhibition above about 25%
* marks the source's active call; other numbers are inactive results.

SMILES	ROC1-CUL1 inh
CCCc1cc(=O)[nH]c(SCC(=O)Nc2ccc(OC(F)(F)Cl)cc2)n1	-16
O=C(Cc1ccncc1Br)NCCc1c[nH]c2ccccc12	-4
Nc1nnc2n1CC(O)CS2 (stereo not given)	7
O=C1NN(c2ccccc2)C(=O)/C1=C\c1cc(O)ccc1Br	3
CCOCCn1c(O)c(N=NC(=O)Cc2cccc3ccccc23)c2ccccc21	-10
O=C(/C=C/c1cccnc1)c1ccc(F)cc1	49*
COc1cccc(C=Nc2ccc(C(N)=O)cc2)c1O	3
CCOC(=O)c1ccc(N=C2S/C(=C/c3cc(OC)c(OC)c(OC)c3)C(=O)N2CC)cc1	4
CN1C(=O)C(=C/C=C/c2ccco2)C(=O)N(C)C1=S	45*
Cc1ccc(-c2csc(SC3C(=O)N(c4ccccc4)N=C3c3ccccc3)n2)cc1 (stereo not given)	83*
C[N+]1(C)CCC(C2c3ccccc3CSc3sccc32)CC1 (stereo not given)	-3
O=C1NN(c2ccc(F)cc2)C(=O)/C1=C/c1ccccc1O	2
O=C(CN(C1CCCCC1)S(=O)(=O)c1ccc(Br)cc1)N1CCN(c2ccccc2)CC1	9
O=C(O)Cc1ccccc1Sc1cccc(C(F)(F)F)c1	-1
CCS(=O)(=O)NC1CCCC1	-4
O=C(NCCC1COc2ccccc2O1)c1ccc(N2CCCCO2)nc1 (stereo not given)	0
Cc1cccc(CN(c2c(C)n(C)n(-c3ccccc3)c2=O)S(C)(=O)=O)c1	-1
Cn1c(COc2ccccc2)nnc1SCC(=O)Nc1ccc(C(=O)O)cc1	2
COc1ccc(OC)c(NC(=O)c2c(NCc3ccc(OC)c(OC)c3)sc3c2CCC3)c1	3
COc1ccccc1/C=C1\Oc2cccc(OC)c2C1=O	10
Fc1ccc(/C=C/c2nn3c(-c4ccco4)nnc3s2)cc1	9
O=C(O)COc1ccc(Br)cc1/C=C1\SC(=O)N(c2cccc(Cl)c2)C1=O	51*
